PubChem BioAssay
Calls of active or inactive are those of the source. No rule for the calls is given here.

Each molecule was assayed against Pantothenate synthetase (Mycobacterium tuberculosis (strain ATCC 25618 / H37Rv)) (UniProt P9WIL5) (assay: Coupled enzyme confirmation of inhibitors against recombinant Mtb PanC (AID 375;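 also: 0% = full reaction with vehicle and 100% = no enzyme background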)). Details: coupled enzyme assay; at 10 µM, active compounds read high.
Chain of Pantothenate synthetase (Mycobacterium tuberculosis (strain ATCC 25618 / H37Rv)) (P9WIL5 whole entry, looked up): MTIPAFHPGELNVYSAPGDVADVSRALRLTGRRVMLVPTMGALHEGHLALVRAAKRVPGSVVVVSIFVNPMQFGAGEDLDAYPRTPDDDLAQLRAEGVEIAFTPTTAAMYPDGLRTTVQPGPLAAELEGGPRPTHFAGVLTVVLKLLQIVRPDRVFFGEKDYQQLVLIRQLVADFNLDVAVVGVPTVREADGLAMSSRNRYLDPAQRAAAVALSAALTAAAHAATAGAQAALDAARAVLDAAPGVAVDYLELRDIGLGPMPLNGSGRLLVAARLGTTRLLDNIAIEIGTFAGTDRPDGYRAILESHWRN

Row | Structure (SMILES) | inhibition
1 | O=C(Nc1ccc2c(c1)OCO2)c1cccc(Cl)c1 | 0% (inactive)
2 | CCSc1ccccc1C(=O)Nc1cccc(OC)c1 | 0% (inactive)
3 | COc1ccc(Cc2nnc3n2N=C(c2cc4ccccc4o2)CS3)cc1OC | 0% (inactive)
4 | COc1ccc(OC)c(C2C3=C(CCCC3=O)Nc3c2c(=O)n(C)c(=O)n3C)c1 (configuration not stated) | 0% (inactive)
5 | O=C(Nc1ccccc1)N1CCC(c2ccccc2)C1 (configuration not stated) | 6% (inactive)
6 | Cc1cccc(CN2CCN(C(c3ccccc3)c3ccc(Cl)cc3)CC2)c1 (configuration not stated) | 11% (inactive)
7 | CCSc1nnc(NC(=O)c2nn(C(C)C)c(=O)c3ccccc23)s1 | 1% (inactive)
8 | Cc1ccc(NC(=O)c2oc3ccc(S(=O)(=O)N4CCOCC4)cc3c2C)cc1C | 3% (inactive)
9 | CCSc1ncc(C#N)c(=O)[nH]1 | 0% (inactive)
10 | COc1ccccc1-n1c(=O)[nH]c2c(C(N)=O)nc(-c3cccnc3)nc21 | 0% (inactive)
11 | O=C(O)COc1ccc2occ(C(=O)c3ccccc3)c2c1 | 0% (inactive)
12 | C/C(N)=C(/C#N)C(=O)CSc1nnc(Nc2cccc(C)c2)s1 | 0% (inactive)
13 | CC(C)(C)C(=O)Cn1c(=N)n(Cc2ccccc2)c2ccccc21 | 8% (inactive)
14 | COC(=O)Cn1cnc2c(nnn2-c2ccc(C)cc2)c1=O | 0% (inactive)
15 | CCCCN(CC)CCCNC(=O)CS(=O)(=O)Cc1nc(-c2cccc(OC)c2)oc1C | 0% (inactive)
16 | COc1ccc(NC(=O)c2cc(C(C)C)on2)c(OC)c1 | 0% (inactive)
17 | CN(CC(=O)NCCC1=CCCCC1)S(=O)(=O)c1ccc2c(c1)CCC(=O)N2 | 0% (inactive)
